Laboratory results published in the supplement of paper PMC10338343.
± gives the standard deviation.

System: MILI (PIWIL2) piRISC loaded with L1MC piRNA (26 nt)
Test: pre-steady-state target cleavage rate (min^-1); guide: L1MC piRNA 5'p-UAACUAAAUACUAUGCAAGCUGUAGG; MIWI and MILI are mouse PIWI proteins and EfPiwi is from a freshwater sponge; tags in brackets are library labels; higher = faster piRNA-guided slicing of the target
Settings: auxiliary factor: none (no GTSF1)
How it was run: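 A burst-and-steady-state fit was used to obtain the pre-steady-state cleavage rate. The input data were sequencing reads of uncleaved targets, normalised to depth and to weakly complementary targets, from a […] transcribed, DNA-blocked target RNA library mixed with 1 nM active affinity-purified piRISC holding one synthetic guide, with or without 500 nM GTSF1 partner protein, in HEPES–potassium acetate buffer at 33 °C for 0–8 or 0–960 min. Three trials were pooled and k3 was capped at 0.0001 min^-1.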
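Note: 1 nM active piRISC with 0.1 nM target library at 33 °C single turnover.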

Row | Sequence | pre-steady-state target cleavage rate
1 | UCCUGGAUCAGGAUGCAUAGUAUUUAGUUA | 0.00724 ± 0.0018
2 | UCCUGGUCAGCUUGCAUAGUAUUUAGUUA | 0.012 ± 0.0027
3 | UCCUGCUUCAGCUUGCAUACUAUUUAGUUA | 0.00358 ± 0.002
4 | UCCUCCUACAGCUAGCAUAGUAUUUAGUUA | 0.00812 ± 0.0022
5 | UCCUGCUACGAGCUUGCAUAGUAUUUAGUUA | 0.00594 ± 0.0032
6 | UCCUGGAUGAGCUAGCAUAGUAUUUAGUUA | 0.00679 ± 0.0019
7 | UCCUCCUACAGGUUGCAUAGUAUUUAGUAA | 0.00603 ± 0.0015
8 | UCCUCCUACAAGCUUGCAUAGUAUUUAGUUA | 0.00894 ± 0.0024
9 | UCCUGGUACAGCUUGCAUAGUAUUUAGUUC [g2:g24:cont:t1C] | 0.0117 ± 0.0049
10 | UCCUGGUACAGCAUGCAUACUAUUUAGUUA | 0.00694 ± 0.003
11 | UCCUCCUACAUGCUUGCAUAGUAUUUAGUUA | 0.0058 ± 0.002
12 | UCCUGGAUCAGCUUGCAUAGUAUUUAGUUA [g2:g22:cont:t1A] | 0.00864 ± 0.0019
13 | UCCUCCUACAGCUAGCAUACUAUUUAGUUA | 0.0031 ± 0.0022
14 | UCCUGCAACAGCUAGCAUAGUAUUUAGUUA | 0.0104 ± 0.0028
15 | UCCUGGAACAGCUUUGCAUAGUAUUUAGUUA | 0.00711 ± 0.0027
16 | UCCUGGAACAGCUUGCAUAGUAUAUAGUUA | 0.00847 ± 0.0025
17 | UCCUGCUACAGCUUGCAUUGUAUUUACUUA | 0.00348 ± 0.0023
18 | UCCUGGAUGAGCUAGCAUAGUUUUUAGUUA | 0.00507 ± 0.0028
19 | UCCUGCUACUGCUUGCUUAGUAUUUAGUUA | 0.00589 ± 0.002
20 | UCCUGCUACAGGUUGCAAAGUAUUUAGUUA | 0.00965 ± 0.0025

Row | Sequence | pre-steady-state target cleavage rate
21 | UCCUCCAACACCUUGCAUAGUAUUUAGUUA | 0.00554 ± 0.0024
22 | UCCUGGAUCGCUUGCAUAGUAUUUAGUUA | 0.00599 ± 0.0021
23 | UCCUGGAACAGCUUGCAAAGUAAUUAGUUA | 0.00424 ± 0.0022
24 | UCCUGCUACAGCAUGCAUAGUAUUAAGUUA | 0.00346 ± 0.0032
25 | UCCUGGAUGUGCUUGCAUAGUUUUUAGUUA | 0.00796 ± 0.0026
26 | UCCUGGAUCAGCUUGCAUAGUAUUUGGUUA | 0.0139 ± 0.003
27 | UCCUGGAUGAGCUUUGCAUAGUAUUUAGUUA | 0.0103 ± 0.0021
28 | UCCUGCUACAGCUCGCAUAGUAUUUAGUUA | 0.00757 ± 0.0027
29 | UCCUGGAUGUGCUUGCAUAGUAUUUAGUAA | 0.00665 ± 0.0025
30 | UCCUGGAUGUGCUUACAUAGUAUUUAGUUA | 0.0117 ± 0.0028
31 | UCCUGGAACAGCUAGCUUAGUAUUUAGUUA | 0.0065 ± 0.0023
32 | UCCUGGUACAGCUUGCAUAGUAUUUAGUGA | 0.00389 ± 0.0025
33 | UCCUGGUACAGCUUGCAUAGUAUUUAGUA | 0.00521 ± 0.003
34 | UCCUGCUACAGCUUGCACAGUAUUUAGUUA | 0.00803 ± 0.0023
35 | UCCUGGAACAGCUUGCAUAGUAUUUAGUAA | 0.00459 ± 0.002
36 | UCCUCCUAGUGCUUGCAUAGUAUUUAGUUA | 0.00418 ± 0.0018
37 | UCCUUCUACAGCUUGCAUAGUAUUUAGUUA | 0.0105 ± 0.0029
38 | UCCUGGAACAGCCUGCAUAGUAUUUAGUUA | 0.00896 ± 0.0029
39 | UCCUGGAACAGCUUGUCAUAGUAUUUAGUUA | 0.00365 ± 0.0033
40 | UCCUCCAAGAGCUUGCAUAGUAUUUAGUUA | 0.007 ± 0.0024
